We go through 14 molecules from PubChem BioAssay (EPA / NIEHS).

A short description of assay [1]: BSK_4H_Eotaxin3: BioMAP Diversity Plus: 4H Assay for Eotaxin 3 Biomarker Activity (AID 2283000; active = hit-call score of the fitted dose curve at least 0.9, where 1 is the maximum; inactive = score below 0.9;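 note: CCL26 protein level quantified by ELISA in parallel with SRB cytotoxicity check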). The settings on record: primary human endothelial cells (HUVEC); actives raise or lower the signal. An outline of the steps: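 ELISA quantitation of CCL26 (Eotaxin-3) protein from chemically dosed human vascular endothelial cells at 24 h; increases and decreases both scored relative to DMSO-treated baseline.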

Read-out in assay [2]: Intercellular Adhesion Molecule 1 (ICAM1), ICAM1 (gene 3383)
Briefly: BSK_3C_ICAM1: BioMAP Diversity Plus: 3C Assay for Intercellular Adhesion Molecule 1 (ICAM1) Biomarker Activity (AID 2283003; active = hit-call score of the fitted dose curve at least 0.9, where 1 is the maximum; inactive = score below 0.9). The settings on record: primary human endothelial cells (HUVEC); actives raise or lower the signal. An outline of the steps:
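Human vascular endothelial primary cells, 3C conditions, 24 h treatment. ICAM-1 by ELISA.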

Assay [3] can be described thus: BSK_3C_Proliferation: Cell Proliferation Assessment in the BioMAP Diversity Plus: 3C Assay (AID 2283006; active = hit-call score of the fitted dose curve at least 0.9, where 1 is the maximum; inactive = score below 0.9;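 for AC50: potency may reflect either rise or fall in cell number versus DMSO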). To be noted: primary human endothelial cells (HUVEC). The method in brief:
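Proliferation of human vascular endothelial primary cells after 48 h dosing, quantified as SRB-stained protein at 560 nm relative to DMSO.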

Read-out in assay [4]: Interleukin-1 alpha (IL1a), IL1A (gene 3552)
Briefly: BSK_BE3C_IL1a: BioMAP Diversity Plus: BE3C Assay for Interleukin-1 alpha (IL1a) Biomarker Activity (AID 2283016; active = hit-call score of the fitted dose curve at least 0.9, where 1 is the maximum; inactive = score below 0.9). The settings on record: primary human bronchial epithelial cells; actives raise or lower the signal. The method in brief:
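Cultures of primary human bronchial epithelial cells receive test chemical. After 24 h, IL-1a is quantified by ELISA, while parallel wells are fixed in TCA and SRB-stained for total protein. Changes in either direction are fitted relative to DMSO.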

Read-out in assay [5]: Monocyte Chemoattractant Protein-1 (MCP1), CCL2 (gene 6347)
Briefly: BSK_3C_MCP1: BioMAP Diversity Plus: 3C Assay for Monocyte Chemoattractant Protein-1 (MCP1) Biomarker Activity (AID 2283017; active = hit-call score of the fitted dose curve at least 0.9, where 1 is the maximum; inactive = score below 0.9). The settings on record: primary human endothelial cells (HUVEC); actives raise or lower the signal. An outline of the steps:
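Using human vascular primary endothelium, researchers measured MCP-1 by ELISA 24 h after treatment, with DMSO serving as negative control for bidirectional fitting.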

Read-out in assay [6]: Monocyte Chemoattractant Protein-1 (MCP1), CCL2 (gene 6347)
Briefly: BSK_4H_MCP1: BioMAP Diversity Plus: 4H Assay for Monocyte Chemoattractant Protein-1 (MCP1) Biomarker Activity (AID 2283018; active = hit-call score of the fitted dose curve at least 0.9, where 1 is the maximum; inactive = score below 0.9). The settings on record: primary human endothelial cells (HUVEC); actives raise or lower the signal. The method in brief: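 Readout: MCP-1 ELISA on compound-treated HUVEC, sampled 24 h post-dosing. Baseline and negative control DMSO; bidirectional fit. Overt toxicity checked alongside by sulforhodamine B protein staining at time of biomarker measurement.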

Read-out in assay [7]: Human Leukocyte Antigen - DR isotype (HLADR), HLA-DRA (gene 3122)
Nature of the assay: BSK_3C_HLADR: BioMAP Diversity Plus: 3C Assay for Human Leukocyte Antigen - DR isotype (HLADR) Biomarker Activity (AID 2283019; active = hit-call score of the fitted dose curve at least 0.9, where 1 is the maximum; inactive = score below 0.9;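 for outcome: ELISA of cell-surface HLA-DR on HUVEC 24 h after dosing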). To be noted: primary human endothelial cells (HUVEC); actives raise or lower the signal. The method in brief:
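Compound added to primary HUVEC cultures, 24 h incubation, then HLA-DR determined by ELISA; endpoint derived by bidirectional fitting relative to DMSO negative control.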

Read-out in assay [8]: Interleukin-8 (IL8), CXCL8 (gene 3576)
Briefly: BSK_3C_IL8: BioMAP Diversity Plus: 3C Assay for Interleukin-8 (IL8) Biomarker Activity (AID 2283020; active = hit-call score of the fitted dose curve at least 0.9, where 1 is the maximum; inactive = score below 0.9). The settings on record: primary human endothelial cells (HUVEC); actives raise or lower the signal. The method in brief:
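Human vascular endothelial cells (umbilical vein) in the 3C system; IL-8 level detected by ELISA at 24 h post-dose, with DMSO as baseline.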

In assay [9] the target is human Peroxisome Proliferator-activated Receptor alpha (PPARa), PPARA (gene 5465) (UniProt Q07869). Nature of the assay: ATG_PPARa_TRANS: Attagene TRANS-FACTORIAL HepG2 Assay for human Peroxisome Proliferator-activated Receptor alpha (PPARa) (AID 2283001).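 For AC50: potency for gain of reporter signal over DMSO so agonist or activator.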 An outline of the steps: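 HepG2 cells transiently transfected with multiplexed GAL4-UAS reporter units and chimeric NR-Gal4 constructs were dosed for 24 h. Reporter mRNA was measured by RT-PCR with fluorescent labelling and capillary electrophoresis; gain of signal fitted against DMSO.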

Assay [10] addresses human Peroxisome Proliferator-activated Receptor delta (PPARd), PPARD (gene 5467) (UniProt Q03181). Briefly: ATG_PPARd_TRANS: Attagene TRANS-FACTORIAL HepG2 Assay for human Peroxisome Proliferator-activated Receptor delta (PPARd) (AID 2283002). The method in brief: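 HepG2 cells transiently transfected with multiplexed GAL4-UAS reporter units and exogenous chimeric NR-Gal4 proteins; 24 h compound exposure. Reporter mRNA measured by RT-PCR, 6-FAM labelling, HpaI digestion and capillary electrophoresis; gain of signal versus DMSO.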

The target of assay [11] is Peroxisome proliferator-activated receptor gamma (Homo sapiens) (UniProt P37231). Nature of the assay: ATG_PPARg_TRANS: Attagene TRANS-FACTORIAL HepG2 Assay for human Peroxisome Proliferator-activated Receptor-gamma (PPARg) (AID 2283007). An outline of the steps: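 Twenty-four hours after chemical dosing of transiently transfected HepG2 cells, isolated RNA was converted to cDNA, reporter sequences amplified and 6-FAM-labelled, then HpaI-digested and analysed by capillary electrophoresis. Signal increase against DMSO was fitted.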

For assay [12], the target named is Nuclear receptor subfamily 1 group I member 2 (Homo sapiens) (UniProt O75469). Nature of the assay: ATG_PXR_TRANS: Attagene TRANS-FACTORIAL HepG2 Assay for human Pregnane X Receptor (PXR) (AID 2283008). The method in brief:
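HepG2 cells transiently transfected with multiple reporter units, here a PXR-GAL4 chimera driving a GAL4-UAS reporter; 24 h compound exposure. Reporter mRNA measured by RT-PCR, FAM labelling and capillary electrophoresis; gain of signal fitted against DMSO baseline.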

Assay [13] has as its target human RAR-related Orphan Receptor beta (RORb), RORB (gene 6096) (UniProt Q92753). Nature of the assay: ATG_RORb_TRANS: Attagene TRANS-FACTORIAL HepG2 Assay for human RAR-related Orphan Receptor beta (RORb) (AID 2283010). An outline of the steps:
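In this TRANS-format test, human HepG2 cells express chimeric NR-Gal4 fusion proteins driving GAL4-UAS reporters. After 24 h dosing, reporter transcripts are measured by fluorescent RT-PCR/capillary electrophoresis, with DMSO as negative control.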

Assay [14] has as its target Retinoic acid receptor RXR-alpha (Homo sapiens) (UniProt P19793). Briefly: ATG_RXRa_TRANS: Attagene TRANS-FACTORIAL HepG2 Assay for human Retinoid X Receptor alpha (RXRa) (AID 2283012). An outline of the steps:
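Cells (HepG2) carried transiently transfected GAL4-responsive reporter units. Following a 24 h chemical incubation, reporter mRNA induction was read via RT-PCR fragment analysis; DMSO served as negative control and baseline.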

Assay [15] has as its target human Retinoid X Receptor beta (RXRb), RXRB (gene 6257) (UniProt P28702). Briefly: ATG_RXRb_TRANS: Attagene TRANS-FACTORIAL HepG2 Assay for human Retinoid X Receptor beta (RXRb) (AID 2283013). The method in brief:
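Multiplexed TRANS reporter assay in HepG2; 24 h dosing; reporter mRNA by RT-PCR/CE fluorescence; gain-of-signal relative to DMSO.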

Assay [16] addresses human Retinoic Acid Receptor gamma (RARg), RARG (gene 5916) (UniProt P13631). Nature of the assay: ATG_RARg_TRANS: Attagene TRANS-FACTORIAL HepG2 Assay for human Retinoic Acid Receptor gamma (RARg) (AID 2283009). The method in brief: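 HepG2, RARg-GAL4 TRANS system, 24 h exposure; reporter mRNA by RT-PCR + CE fluorescence; increase over DMSO.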
For assay [17], the target named is human RAR-related Orphan Receptor gamma (RORg), RORC (gene 6097) (UniProt P51449). Nature of the assay: ATG_RORg_TRANS: Attagene TRANS-FACTORIAL HepG2 Assay for human RAR-related Orphan Receptor gamma (RORg) (AID 2283011). The method in brief: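 Chimeric RORg-Gal4 transactivation in transfected HepG2; 24 h exposure; RT-PCR/capillary electrophoresis readout of reporter mRNA, DMSO baseline.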

The target of assay [18] is human Thyroid Receptor alpha (THRa1), THRA (gene 7067) (UniProt P10827). Nature of the assay: ATG_THRa1_TRANS: Attagene TRANS-FACTORIAL HepG2 Assay for human Thyroid Receptor alpha (THRa1) (AID 2283014). The method in brief:
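Measured here is mRNA from a GAL4-UAS reporter in transfected HepG2 cells carrying a Gal4-fused receptor, 24 h post-dose. DMSO served as negative control and baseline.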

Assay [19] has as its target Retinoic acid receptor alpha (Homo sapiens) (UniProt P10276). Briefly: ATG_RARa_TRANS: Attagene TRANS-FACTORIAL HepG2 Assay for human Retinoic Acid Receptor alpha (RARa) (AID 2283005). An outline of the steps: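 HepG2 cells transiently transfected with multiple reporter units expressing chimeric RARα-GAL4 fusion, with GAL4-UAS-driven reporters. After 24 h compound exposure, reporter mRNA induction quantified by RT-PCR and capillary electrophoresis with fluorescent labeling; gain-of-signal fitted relative to DMSO control.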

Values joined by “and” are separate entries in the source; they are usually repeats but may differ in a detail not shown here. Equal values may be shown once. Results filed as inconclusive are left out. Where a structure was tested more than once in an assay, its records may differ in their call. Active and inactive are the calls of the source. Rule for the calls, unless noted: active = hit-call score of the fitted dose curve at least 0.9, where 1 is the maximum; inconclusive = response in the unintended direction; inactive = score below 0.9.

human RAR-related Orphan Receptor beta (RORb), RORB (gene 6096), sequence (Q92753 whole entry, looked up, the tested form may be a part): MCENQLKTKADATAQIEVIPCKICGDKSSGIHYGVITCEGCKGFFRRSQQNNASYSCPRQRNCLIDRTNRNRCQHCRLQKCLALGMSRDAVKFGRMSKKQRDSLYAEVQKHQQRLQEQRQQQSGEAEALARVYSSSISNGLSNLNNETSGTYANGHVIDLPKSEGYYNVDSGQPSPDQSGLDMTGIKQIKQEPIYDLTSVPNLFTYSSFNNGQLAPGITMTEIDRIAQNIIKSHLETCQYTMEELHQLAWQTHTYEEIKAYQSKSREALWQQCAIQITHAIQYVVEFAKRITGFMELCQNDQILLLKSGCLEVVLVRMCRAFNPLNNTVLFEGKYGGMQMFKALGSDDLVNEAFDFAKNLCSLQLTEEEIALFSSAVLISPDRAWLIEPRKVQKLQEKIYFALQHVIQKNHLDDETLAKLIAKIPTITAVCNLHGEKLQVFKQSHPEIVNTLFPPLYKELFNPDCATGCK
human Retinoic Acid Receptor gamma (RARg), RARG (gene 5916), sequence (P13631 whole entry, looked up, the tested form may be a part): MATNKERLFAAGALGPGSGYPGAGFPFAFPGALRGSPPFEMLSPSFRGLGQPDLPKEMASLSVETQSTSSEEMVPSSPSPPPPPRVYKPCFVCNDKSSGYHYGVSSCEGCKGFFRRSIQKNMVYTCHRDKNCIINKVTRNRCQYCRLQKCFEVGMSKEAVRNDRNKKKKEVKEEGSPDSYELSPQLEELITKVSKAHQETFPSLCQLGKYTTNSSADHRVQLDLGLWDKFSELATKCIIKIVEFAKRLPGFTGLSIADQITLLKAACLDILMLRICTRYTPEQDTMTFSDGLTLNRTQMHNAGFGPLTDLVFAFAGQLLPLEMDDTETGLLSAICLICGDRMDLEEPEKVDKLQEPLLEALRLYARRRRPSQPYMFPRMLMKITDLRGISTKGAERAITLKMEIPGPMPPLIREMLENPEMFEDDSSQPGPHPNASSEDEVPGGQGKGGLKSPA
Retinoic acid receptor RXR-alpha (Homo sapiens), sequence (P19793 whole entry, looked up, the tested form may be a part): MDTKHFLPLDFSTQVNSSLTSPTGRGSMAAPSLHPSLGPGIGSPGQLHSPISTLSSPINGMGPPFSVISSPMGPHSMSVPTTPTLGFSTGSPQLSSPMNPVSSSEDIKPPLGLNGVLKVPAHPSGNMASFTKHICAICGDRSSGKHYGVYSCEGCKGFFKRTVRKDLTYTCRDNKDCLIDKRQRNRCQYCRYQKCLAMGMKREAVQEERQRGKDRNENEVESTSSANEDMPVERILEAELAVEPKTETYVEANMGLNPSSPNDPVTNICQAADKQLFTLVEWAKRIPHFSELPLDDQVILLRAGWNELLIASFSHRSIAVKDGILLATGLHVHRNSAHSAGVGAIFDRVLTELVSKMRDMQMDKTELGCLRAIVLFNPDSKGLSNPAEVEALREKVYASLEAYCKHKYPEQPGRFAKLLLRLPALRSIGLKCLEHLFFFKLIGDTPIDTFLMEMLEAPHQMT
human Thyroid Receptor alpha (THRa1), THRA (gene 7067), sequence (P10827 whole entry, looked up, the tested form may be a part): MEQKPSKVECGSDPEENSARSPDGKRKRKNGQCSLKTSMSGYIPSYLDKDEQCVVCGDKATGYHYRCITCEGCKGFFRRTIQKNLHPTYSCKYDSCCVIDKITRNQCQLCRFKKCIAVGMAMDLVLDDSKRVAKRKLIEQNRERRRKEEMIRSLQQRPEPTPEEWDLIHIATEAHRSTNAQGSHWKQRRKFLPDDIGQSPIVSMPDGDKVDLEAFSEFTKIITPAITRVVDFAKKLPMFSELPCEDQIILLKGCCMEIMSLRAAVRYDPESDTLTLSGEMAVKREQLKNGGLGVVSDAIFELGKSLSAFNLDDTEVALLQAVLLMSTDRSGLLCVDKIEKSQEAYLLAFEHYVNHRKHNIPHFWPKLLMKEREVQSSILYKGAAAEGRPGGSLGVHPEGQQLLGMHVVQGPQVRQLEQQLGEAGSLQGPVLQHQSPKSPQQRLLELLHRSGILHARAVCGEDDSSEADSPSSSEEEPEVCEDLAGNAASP
Retinoic acid receptor alpha (Homo sapiens), sequence (P10276 whole entry, looked up, the tested form may be a part): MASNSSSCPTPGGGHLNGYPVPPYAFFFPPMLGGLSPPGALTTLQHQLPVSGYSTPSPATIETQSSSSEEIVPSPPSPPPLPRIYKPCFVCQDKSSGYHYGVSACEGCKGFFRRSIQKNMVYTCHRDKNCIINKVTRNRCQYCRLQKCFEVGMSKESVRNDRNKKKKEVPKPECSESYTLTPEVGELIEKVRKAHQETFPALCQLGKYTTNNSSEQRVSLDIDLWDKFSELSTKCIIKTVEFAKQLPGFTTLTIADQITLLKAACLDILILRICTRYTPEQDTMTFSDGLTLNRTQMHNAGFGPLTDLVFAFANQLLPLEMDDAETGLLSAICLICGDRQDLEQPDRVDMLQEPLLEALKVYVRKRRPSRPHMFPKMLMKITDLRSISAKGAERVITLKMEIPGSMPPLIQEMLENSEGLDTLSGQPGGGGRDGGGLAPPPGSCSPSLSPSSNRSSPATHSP
Peroxisome proliferator-activated receptor gamma (Homo sapiens), sequence (P37231 whole entry, looked up): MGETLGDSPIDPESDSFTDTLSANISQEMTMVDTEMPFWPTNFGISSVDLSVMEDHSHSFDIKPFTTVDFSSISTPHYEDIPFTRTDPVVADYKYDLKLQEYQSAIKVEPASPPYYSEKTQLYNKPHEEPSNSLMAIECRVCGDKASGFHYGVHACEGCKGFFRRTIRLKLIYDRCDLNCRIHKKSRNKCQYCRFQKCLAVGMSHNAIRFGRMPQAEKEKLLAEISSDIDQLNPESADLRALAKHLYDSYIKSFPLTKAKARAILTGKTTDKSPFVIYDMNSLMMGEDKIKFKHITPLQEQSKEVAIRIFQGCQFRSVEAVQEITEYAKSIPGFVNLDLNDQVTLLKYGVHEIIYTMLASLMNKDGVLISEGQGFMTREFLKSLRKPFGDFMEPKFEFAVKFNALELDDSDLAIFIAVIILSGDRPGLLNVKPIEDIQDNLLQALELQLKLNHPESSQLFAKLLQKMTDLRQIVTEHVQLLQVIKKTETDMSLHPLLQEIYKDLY
human RAR-related Orphan Receptor gamma (RORg), RORC (gene 6097), sequence (P51449 whole entry, looked up, the tested form may be a part): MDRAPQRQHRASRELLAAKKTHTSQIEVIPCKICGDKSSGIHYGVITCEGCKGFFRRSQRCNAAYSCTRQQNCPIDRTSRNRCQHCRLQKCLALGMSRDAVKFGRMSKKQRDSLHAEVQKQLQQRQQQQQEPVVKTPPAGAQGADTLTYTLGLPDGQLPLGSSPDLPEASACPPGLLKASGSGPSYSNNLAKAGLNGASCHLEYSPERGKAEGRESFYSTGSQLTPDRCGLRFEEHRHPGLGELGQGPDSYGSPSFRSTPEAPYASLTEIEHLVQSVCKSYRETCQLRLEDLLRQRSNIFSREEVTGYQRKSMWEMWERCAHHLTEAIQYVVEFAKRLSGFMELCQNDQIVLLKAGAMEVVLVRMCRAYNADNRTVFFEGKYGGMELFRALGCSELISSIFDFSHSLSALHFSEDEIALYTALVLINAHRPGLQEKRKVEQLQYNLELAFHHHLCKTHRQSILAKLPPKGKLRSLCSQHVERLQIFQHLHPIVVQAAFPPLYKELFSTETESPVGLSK
human Peroxisome Proliferator-activated Receptor alpha (PPARa), PPARA (gene 5465), sequence (Q07869 whole entry, looked up, the tested form may be a part): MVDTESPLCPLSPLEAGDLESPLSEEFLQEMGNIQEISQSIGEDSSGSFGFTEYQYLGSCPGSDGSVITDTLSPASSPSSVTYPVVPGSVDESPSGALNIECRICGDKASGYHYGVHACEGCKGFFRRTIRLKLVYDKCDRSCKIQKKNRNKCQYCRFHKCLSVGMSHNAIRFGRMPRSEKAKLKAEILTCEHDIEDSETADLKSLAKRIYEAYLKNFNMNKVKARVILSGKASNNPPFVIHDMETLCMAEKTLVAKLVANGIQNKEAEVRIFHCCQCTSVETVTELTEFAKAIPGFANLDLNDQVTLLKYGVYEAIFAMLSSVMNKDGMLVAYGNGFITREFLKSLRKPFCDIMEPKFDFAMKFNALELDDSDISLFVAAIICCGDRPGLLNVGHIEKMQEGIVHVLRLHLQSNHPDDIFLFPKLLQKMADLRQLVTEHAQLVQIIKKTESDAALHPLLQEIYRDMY
Nuclear receptor subfamily 1 group I member 2 (Homo sapiens), sequence (O75469 whole entry, looked up, the tested form may be a part): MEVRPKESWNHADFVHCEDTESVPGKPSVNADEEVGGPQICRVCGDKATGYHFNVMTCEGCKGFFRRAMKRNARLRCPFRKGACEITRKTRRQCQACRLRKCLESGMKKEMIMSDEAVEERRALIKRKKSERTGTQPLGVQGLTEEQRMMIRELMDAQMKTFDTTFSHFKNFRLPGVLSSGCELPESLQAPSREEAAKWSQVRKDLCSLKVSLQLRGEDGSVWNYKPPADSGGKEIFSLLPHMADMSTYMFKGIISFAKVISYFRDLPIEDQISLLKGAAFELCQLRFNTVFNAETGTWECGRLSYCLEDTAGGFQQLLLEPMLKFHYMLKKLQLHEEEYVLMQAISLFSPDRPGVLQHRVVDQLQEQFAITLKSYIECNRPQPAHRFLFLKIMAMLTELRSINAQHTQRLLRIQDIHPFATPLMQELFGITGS
human Peroxisome Proliferator-activated Receptor delta (PPARd), PPARD (gene 5467), sequence (Q03181 whole entry, looked up, the tested form may be a part): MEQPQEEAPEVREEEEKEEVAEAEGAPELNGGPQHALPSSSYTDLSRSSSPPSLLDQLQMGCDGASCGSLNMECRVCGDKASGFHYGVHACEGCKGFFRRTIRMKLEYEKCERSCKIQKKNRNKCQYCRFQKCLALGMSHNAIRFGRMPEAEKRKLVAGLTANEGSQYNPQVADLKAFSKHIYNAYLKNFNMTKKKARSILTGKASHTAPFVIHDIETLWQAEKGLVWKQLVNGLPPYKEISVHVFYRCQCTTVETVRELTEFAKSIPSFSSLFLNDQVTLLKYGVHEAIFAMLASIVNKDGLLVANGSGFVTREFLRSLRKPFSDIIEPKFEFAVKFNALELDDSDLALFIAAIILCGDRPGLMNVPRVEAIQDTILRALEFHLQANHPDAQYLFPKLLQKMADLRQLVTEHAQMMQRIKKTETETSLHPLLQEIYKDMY

Consider `C=C(C)C(=O)OCCC(F)(F)C(F)(F)C(F)(F)C(F)(F)C(F)(F)C(F)(F)C(F)(F)C(F)(F)F`, for which the result in assay [1], in assay [2], in assay [3], in [4], in assay [5] and in [6] was inactive. The result in assay [7] and in assay [8] was inactive.
On to `O=C(O)C1=NN(c2ccc(S(=O)(=O)O)cc2)C(=O)C1`, for which the molecule was called inactive in assay [9], in assay [10] and in assay [11].
In the case of `CCCCCC#CC(=O)OC`, the result in assay [9], in assay [10], in [12], in assay [13] and in assay [14] was inactive. Moreover, the values for the AC50 in [11] and in assay [15] were 12.9 µM (active) and 100 µM (active), respectively.
Consider `CC1(C)CC(N)CC(C)(CN)C1` (centres undefined), for which the molecule was called inactive in assay [9], in [10], in [11], in assay [12], in assay [16] and in assay [13]. Also, the call in assay [17], in assay [14] and in assay [15] was inactive.
In the case of `CCCC(O)C(CC)CO` (centres undefined), the result in assay [9] and in assay [10] was inactive.
Consider `OCC(F)(OC(F)(F)C(F)(OC(F)(F)C(F)(F)C(F)(F)F)C(F)(F)F)C(F)(F)F` (centres undefined), for which the outcome in assay [1], in [2], in assay [4], in assay [5], in assay [6] and in assay [8] was inactive. For the same molecule, the AC50 (in general, the concentration at which the activity in the assay is half-maximal) in assay [3] is 3.78 µM (active) and 2.59 µM (active); in assay [5], 4.24 µM (active); in assay [6], 3.33 µM (active); in [7], 2.65 µM (active) and 4.85 µM (active); in [8], 6.2 µM (active).
As for `NS(=O)(=O)c1cc(C(=O)O)c(NCc2ccco2)cc1Cl`, the molecule was classed as inactive in [9], in assay [10], in [12], in [13], in assay [17] and in [18]. Further, in assay [11], the AC50 was 42.7 µM (active).
Consider `Cc1cc(O)c2c(c1)C(=O)c1cc(O)cc(O)c1C2=O`, for which the AC50 in assay [9] is 27.5 µM (active); in assay [11], 9.51 µM (active); in assay [12], 6.34 µM (active); in [18], 12.6 µM (active). The result in assay [10], in assay [19], in assay [16], in [13] and in assay [14] was inactive.
Consider `CC/C=C\CCOC(C)OCC` (centres undefined), for which the result in assay [9], in [10], in assay [11], in assay [12], in [13] and in [14] was inactive.
Consider `CCCCC1CCCCC(=O)O1` (centres undefined), for which the molecule was classed as inactive in assay [9], in assay [10], in assay [19], in assay [12], in assay [16] and in [13]. Further, in [14], the molecule was classed as inactive. In addition, the AC50 in [11] is 47.4 µM (active).
In the case of `CCCCCCCCSCc1cc(C)c(O)c(CSCCCCCCCC)c1`, the outcome in [9], in assay [10], in assay [11], in assay [12], in assay [13] and in assay [17] was inactive. The result in assay [14], in assay [15] and in [18] was inactive.
On to `CC(=O)CCc1ccc(O)cc1`, for which the outcome in assay [9], in [10], in assay [11], in assay [12], in [13] and in assay [17] was inactive. The outcome in assay [15] and in assay [18] was inactive.
In the case of `ClCCOCCOCCCl`, the molecule was classed as inactive in [9], in [10], in assay [19], in [11], in [13] and in assay [17]. The result in assay [14], in [15] and in assay [18] was inactive.
With `CCC(=O)OCC=Cc1ccccc1`, the result in assay [1], in [2], in [3], in [11], in assay [17] and in assay [14] was inactive. Moreover, the outcome in assay [15], in [4], in assay [5], in [6], in assay [7] and in [8] was inactive. Besides, the AC50 in assay [12] was 16.7 µM (active).
